Screens: PubChem, Buhrlage Lab, Dana-Farber Cancer Institute and Novartis Institutes for BioMedical Research (Cambridge, Mass)
Shown are actives, neighbours in structure and some others; about 13% of the full set was active somewhere.
USP30 block: inhibitors of human USP30 deubiquitinase; purified USP30, Ub-rhodamine cleavage fluorescence; Ubiquitin carboxyl-terminal hydrolase 30 (Homo sapiens), Q70CQ3; inhibition, % at 25 µM; 5.3% of 47,000 active; AID 1645860, 2021
Target sequence (Q70CQ3 whole entry, looked up): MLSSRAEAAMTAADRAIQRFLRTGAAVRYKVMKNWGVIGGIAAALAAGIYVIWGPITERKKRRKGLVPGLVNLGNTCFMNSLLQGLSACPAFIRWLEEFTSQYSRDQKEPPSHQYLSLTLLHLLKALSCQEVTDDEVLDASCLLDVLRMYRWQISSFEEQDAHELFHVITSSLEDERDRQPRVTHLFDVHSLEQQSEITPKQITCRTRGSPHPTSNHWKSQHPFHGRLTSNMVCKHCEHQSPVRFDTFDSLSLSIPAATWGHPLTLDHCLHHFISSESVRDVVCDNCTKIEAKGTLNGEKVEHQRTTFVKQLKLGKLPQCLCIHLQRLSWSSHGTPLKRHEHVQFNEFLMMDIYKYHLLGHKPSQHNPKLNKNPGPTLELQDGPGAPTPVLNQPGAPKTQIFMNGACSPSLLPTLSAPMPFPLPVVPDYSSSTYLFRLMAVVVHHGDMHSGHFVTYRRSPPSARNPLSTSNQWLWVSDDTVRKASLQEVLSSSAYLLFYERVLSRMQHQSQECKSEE
USP17 inh: inhibitors of human USP17 deubiquitinase; Ubiquitin carboxyl-terminal hydrolase 17-like protein 5 (Homo sapiens), A8MUK1; purified USP17, Ub-rhodamine cleavage fluorescence, 3 h; inhibition, % at 50 µM; 6.5% of 47,000 active
USP8 inh: inhibitors of human USP8 deubiquitinase; Ubiquitin carboxyl-terminal hydrolase 8 (Homo sapiens), P40818; purified USP8, Ub-rhodamine cleavage fluorescence, 30 min; inhibition, % at 20 µM; 4.2% of 47,000 active
USP28 inh: inhibitors of human USP28 deubiquitinase. Ubiquitin carboxyl-terminal hydrolase 28 (Homo sapiens), Q96RU2. purified USP28, Ub-rhodamine cleavage fluorescence, 30 min. inhibition, % at 25 µM. 3% of 47,000 active
USP10 block: inhibitors of human USP10 deubiquitinase; purified USP10, Ub-rhodamine fluorescence, 60 min; inhibition, % at 20 µM; 1.1% of 47,000 active; AID 1645856, 2021
* marks the source's active call; other numbers are inactive results; / = not tested or not shown. No stated cut-off is given here; in the data, active means inhibition above about 30%; inactive means the rest.

SMILES	USP30 block	USP17 inh	USP8 inh	USP28 inh	USP10 block
Cc1ccc(C(=O)c2cn(CC(=O)Nc3ccc(C(C)C)cc3)c3ccc(C)cc3c2=O)cc1	/	10	-1	/	-2
Cc1cccc(S(=O)(=O)Nc2ccc(N3CCN(C)CC3)c(C(=O)O)c2)c1	13	27	89*	13	4
Cc1cc(=O)c2c(O)oc(O)c3c(O)cc(=O)c1c32	-118	68*	31*	9	0
O=C(COc1ccc(Cl)cc1)Nc1onc2c1CCCC2	56*	50*	2	-1	1
CC(C)(C)c1ccc(C(=O)NCc2cccnc2)s1	-8	/	-19	-8	1
COc1ccc(NCc2cc(=O)[nH]c3ccccc23)cc1	37*	15	17	24	3
O=C(c1cnn2cccnc12)N1CCC(c2ccn3nccc3n2)CC1	33*	18	4	15	7
COc1cc2ncnc(NCc3ccco3)c2cc1OC	6	8	-5	1	0
Cc1c(CC(=O)NCC(C)C)c(=O)oc2cc3c(cc12)CCC1(CCCCC1)O3	-105	36*	-18	7	3
Cc1ccc(-c2nc3nc(C)c(Cc4ccccc4)c(=O)n3[nH]2)cc1	15	28	2	5	5
CCc1ccc(NC(=O)c2cccc3c2C(=O)N(CC2CCCO2)C3)cc1 (stereo not drawn)	-9	18	11	14	0
O=C(Nc1ccc2c(c1)OCO2)c1cc(-c2cccnc2)n(-c2ccccc2)n1	24	30*	22	79*	8
CC(C)C(=O)N1CCN(c2nc3c(s2)CC(C(=O)NCc2ccccn2)CC3)CC1 (stereo not drawn)	-13	-6	-8	-6	-5
Cc1cc(C(F)(F)F)nc(-n2cc(-c3ccccc3)nn2)n1	13	35*	2	-5	1
Cc1ccc(Cn2nc(C)cc2C(=O)Nc2cccc(C(F)(F)F)c2)cc1	27	24	21	11	11
CC(C)N1CCCn2cc(S(=O)(=O)NC3CCCCCC3)cc2C1=O	-23	0	5	1	0
Cc1noc(-c2ccc(-n3cnc(C(=O)NCc4ccccc4)c3)nc2)n1	30*	21	10	6	2
COc1ccc(NC(=O)c2[nH]nc3c2COc2ccccc2-3)c(OC)c1	10	77*	59*	21	23
O=C(/C=C/c1ccc(F)cc1)Nc1ccc2c(c1)OCCO2	20	7	6	86*	6
Cc1ccc2[nH]c3c(=O)n(CCc4ccccc4)cnc3c2c1	30	12	32*	-3	12
COc1cc(OC)c(NC(=O)CCN2C(=O)c3ccccc3Sc3ncccc32)cc1Cl	-20	-1	12	-3	-2
COc1ccc(CNc2ncc(C(=O)NCc3ccco3)c(C)n2)cc1	-175	-40	-26	-39	-8
Cc1cc(C)cc(Oc2nc3cc(C)nn3c3ccccc23)c1	15	-5	9	-5	0
Cc1nc(CO[C@H]2CN(C(=O)C3CCOC3)[C@@H]3COC[C@H]23)cs1 (stereo partly drawn)	-11	-12	-81	-15	-2
CCCCOc1ccccc1C(=O)Nc1ccc(OCC)c2ncccc12	3	11	44*	-2	-4
SMILES	USP30 block	USP17 inh	USP8 inh	USP28 inh	USP10 block
O=c1[nH]c2ccccc2cc1CN(Cc1ccco1)S(=O)(=O)c1ccc(F)cc1	51*	36*	10	34*	16
N#Cc1ccccc1COC(=O)c1ccc2ccccc2n1	10	-11	-31	62*	-1
Cc1ccc(CCNC(=O)c2cc(Nc3ccccc3)nc3ccccc23)cc1	-35	9	-11	-9	1
O=S(=O)(Nc1ccc(Oc2ccccc2)cc1)c1ccccc1F	41*	34*	4	32*	22
Cc1ccc(NC(=O)c2c3c(nc4ccccc24)CCCCC3)c(C)c1	35*	74*	12	6	-5
NS(=O)(=O)c1cc(C(=O)OCC(=O)NC2CCCc3ccccc32)ccc1Cl (stereo not drawn)	32*	55*	2	13	6
CCc1nc(SCC(=O)NCCc2ccc(OC)c(OC)c2)c2oc3ccccc3c2n1	21	-7	3	8	0
CC1(C)Cc2c(c(-c3ccco3)nc3sc4c(NCc5ccccn5)ncnc4c23)CO1	-7	38*	19	13	-6
N#Cc1ccccc1OCc1csc(-c2ccccc2)n1	10	-10	-30	66*	5
COc1ccc(-c2noc(CC(=O)Nc3ccccc3OC)n2)cc1	17	0	22	6	3
O=C(CCc1ccccc1)N1CCN(c2nc3ccc(F)cc3s2)CC1	9	-1	-7	1	2
COc1ccc(CCc2nnc(-c3cnc4onc(C5CC5)c4c3)o2)cc1	4	14	14	3	10
O=C(CN1CCSc2ccccc21)Nc1ccccc1Cl	14	5	4	13	5
O=C1NCCN(C(=O)CCn2ccccc2=O)CC1Cc1ccc(-c2ccccc2)cc1 (stereo not drawn)	6	18	42*	6	1
Cc1onc(-c2ccccc2)c1CNC(=O)C1CCN(c2nccc(C(F)(F)F)n2)CC1	/	76*	0	/	10
O=C(Cc1cc(-c2ccc(F)cc2)on1)Nc1ccccc1C(F)(F)F	-54	39*	11	-19	-9
CSCc1cc(NCc2ccccc2)nc(-c2ccncc2)n1	41*	23	8	22	5
CC(C)NC(=O)N1CCN(Cc2nc3cccnc3n2-c2ccccc2)CC1	-4	-2	10	-1	-1
CCN(CC)C(=O)Cn1cc(C(=O)C(=O)NCc2ccccc2Cl)c2ccccc21	45*	5	15	17	5
COc1ccc(NC(=O)COC(=O)c2cccc(S(=O)(=O)N(C)c3cccc(Cl)c3)c2)c(OC)c1	33*	1	1	5	7
CCC(C)C1C(=O)N2NCCCC2C(=O)N2NCCCC2C(=O)N(C)C(Cc2ccccc2)C(=O)N2CCCC2C(=O)NC(Cc2ccccc2)C(=O)N1O (stereo not drawn)	26	6	0	17	1
CN(Cc1nc(N)nc(Nc2ccccc2)n1)Cc1cccc(Cl)c1Cl	-8	-15	-20	-6	11
CCOC(=O)C1CCN(Cc2nc3ccc([N+](=O)[O-])cc3c(=O)n2-c2cc(OC)cc(OC)c2)CC1	-10	18	-135	0	6
Cc1ccc(C)c(N(C)C(=O)c2nn(C)c3c2CSc2ccccc2-3)c1	39*	/	13	27	6
CCC(C)(C)NC(=O)c1nnn(-c2cccc3c2CCN(Cc2ccncc2)C3)c1C	-98	-43	-160	-29	-10
CCOCCc1nnc(NC(=O)C(=O)c2c[nH]c3ccccc23)s1	-8	-1	-30	11	-1
